# Data: PubChem BioAssay AID2315 (National Center for Advancing Translational Sciences (NCATS), 2010)
# Out of some 290,000 compounds screened, about 27,000 (9.3%) were called active. Cut-off read from the data, not from the text of the source: active = inhibition mostly above about 28% (no sharp cut-off); inactive = mostly below about 43%. For the sample, actives were picked, then their nearest neighbours and some compounds at random.
# Assay: A qHTS for Small Molecule Inhibitors of Shiga Toxin; note: 0% is about no effect
# Settings: Vero cells, Shiga toxin protein synthesis inhibition reporter; at 38.7 µM, stronger effect = higher value
row,SMILES,inhibition
1,CC1(C)C(C=C(Cl)Cl)C1C(=O)NC(O)C(=O)c1ccccc1 (centres undefined),-9.33% (inactive)
2,O=C(CCNS(=O)(=O)c1cccs1)N1CCN(c2ccc(F)cc2)CC1,-7.67% (inactive)
3,Cc1cccc(-c2c(NC(=O)c3ccco3)oc3ccc(Cl)cc3c2=O)c1,20.5% (inactive)
4,Cc1c(C(=O)N(C)CCc2cnn(C)c2)oc2c(F)cccc12,2.81% (inactive)
5,CN(CCO)c1ccc(/C=N/Nc2nncc3ccccc23)cc1,41.9% (active)
6,N#Cc1c(NC(=O)CCCl)sc2c1CCCCC2,25% (inactive)
7,CSc1nccc(NC(=O)c2ccc(C(C)(C)C)cc2)n1,71.6% (active)
8,O=c1[nH]n(-c2ccc([N+](=O)[O-])cc2)c(=O)c2ccccc12,-17% (inactive)
9,CCC(C(=O)Nc1ccc2c(c1)OCCO2)c1ccccc1 (centres undefined),34.4% (inactive)
10,COc1cccc(-c2cc3nc4c(c(N5CCC6(CC5)OCCO6)n3n2)CCCC4)c1,63.6% (active)
11,CCOCCCN1C(=O)C2C(C(=O)Nc3ccc(OCC)cc3)C3C=CC2(O3)C1C(=O)NC1CCCCC1 (centres undefined),-6.78% (inactive)
12,COc1cccc(CNC(=O)C2CCCN(S(=O)(=O)N3CC(C)CC(C)C3)C2)c1 (centres undefined),-1.73% (inactive)
13,OC(CNCC1CCCO1)Cn1c2ccc(Br)cc2c2cc(Br)ccc21 (centres undefined),-17.6% (inactive)
14,Oc1c(Br)cccc1/C=N/Nc1c(F)c(F)c(F)c(F)c1F,16% (inactive)
15,Cn1nnc(NC(=O)CSc2ncn[nH]2)n1,-18.1% (inactive)
16,CC1CCN(C(=O)CCc2nnc3ccc(NCc4ccco4)nn23)CC1,12.6% (inactive)
17,COc1ccc(NC(=O)C2CCCN(S(=O)(=O)c3cccc4cccnc34)C2)cc1 (centres undefined),-1.64% (inactive)
18,COc1ccc(C2=NN(c3nc4ccccc4s3)C(=O)C2)cc1,72.3% (active)
19,CCN(CC)C(=O)CSc1nc2ccccc2o1,67.4% (active)
20,COc1ccc(C(C)NC(=O)C23CC4CC(CC(C4)C2)C3)cc1 (centres undefined),-10.2% (inactive)
21,CC(=O)N(Cc1cc(=O)[nH]c2ccccc12)c1ccc(C)cc1C,-8.12% (inactive)
22,COc1ccc(C(=O)NCc2nnc(SCC(=O)Nc3cccc(OC)c3)o2)cc1,-4.36% (inactive)
23,CC(C)N(C(=O)Cn1cc(S(=O)(=O)CC(=O)N2CCOCC2)c2ccccc21)C(C)C,-3.05% (inactive)
24,O=C(NCc1ccccn1)C1CCN(S(=O)(=O)c2ccc(Br)cc2)CC1,-33.7% (inactive)

row,SMILES,inhibition
1,COc1cccc(NC(=O)Cn2c3ccc(F)cc3c3nc4n(c(=O)c32)CCS4)c1,-1.58% (inactive)
2,O=C(Nc1ccc(N2CCOCC2)cc1)c1ccc2c(c1)OCO2,76.4% (active)
3,COC(=O)c1ccc(NC(=O)CSc2nc(N)c(NC(=O)c3ccc(Br)o3)c(=O)[nH]2)cc1,-12.8% (inactive)
4,Cc1ccc(N/C=C/C(=O)c2ccccc2)cc1C,17.5% (inactive)
5,COc1cccc(C(=O)NCCSc2ccc(Br)cc2)c1,0.537% (inactive)
6,Cc1ccc(NC(=O)c2ccc(CSc3ncnc4nc[nH]c34)cc2)c(C)c1,39% (inactive)
7,O=C(c1ccc(F)cc1)N1CCC(n2nnc3ccccc32)CC1,111% (active)
8,c1cncc(-c2nnc3n2C2(CCCCC2)Cc2ccccc2-3)c1,-14.6% (inactive)
9,CC(C)c1ccc(OCC(O)CN2CCN(c3ccccn3)CC2)cc1 (centres undefined),-24.5% (inactive)
10,CCOc1ccc(S(=O)(=O)NCCCn2ccnc2)cc1NC(C)=O,-15.3% (inactive)
11,CN(C(=O)CC1C(=O)NCCN1Cc1ccc(F)cc1Cl)C1CCCCC1 (centres undefined),-14.2% (inactive)
12,CN(Cc1ccccc1)CC(O)COc1ccc(CNCc2cc3ccccc3s2)cc1 (centres undefined),-3.31% (inactive)
13,CC(=O)NC(CC(=O)Nc1cccc(S(=O)(=O)N2CCCC2)c1)c1ccccc1 (centres undefined),-34.1% (inactive)
14,COc1cccc(C(O)Cc2nc3ccccc3n2C)c1OC (centres undefined),10.7% (inactive)
15,CN(C)c1ccc(/C=C/C(=O)c2ccc(C(C)(C)C)cc2)cc1[N+](=O)[O-],27.8% (inactive)
16,Cn1c(SCc2nc3ccccc3s2)nnc1-c1ccc2c(c1)OCO2,59% (active)
17,Cc1ccc(CCN2CC(C(=O)NCCc3ccccc3)CC2=O)cc1 (centres undefined),16.6% (inactive)
18,CCOc1ccc(-n2c(N)c(C(=O)NCC3CCCO3)sc2=S)cc1 (centres undefined),-14.3% (inactive)
19,CCOc1ccc(S(=O)(=O)N2CCC(c3ccccc3)CC2)cc1C(=O)O,-1.98% (inactive)
20,O=C(CN1CCOC1=O)N1CCCC(Nc2ccc(F)c(F)c2)C1 (centres undefined),13.5% (inactive)
21,Cc1ccc2cc(C)c(N3CCN(c4ccc(F)cc4)CC3)nc2c1,27.6% (inactive)
22,O=C(CCCC(=O)N1CCN(c2cccc(Cl)c2)CC1)c1ccccc1,25.1% (active)
23,O=C(Cc1ccc(Br)cc1)N1CCN(c2ccccn2)CC1,45.9% (active)
24,COc1cc(C(=O)OCc2ccc([N+](=O)[O-])cc2)cc(OC)c1OC,-13.3% (inactive)

row,SMILES,inhibition
1,Cc1cc(C(=O)COC(=O)c2cccs2)c(C)n1-c1c(C)n(C)n(-c2ccccc2)c1=O,14.6% (inactive)
2,O=C(COc1ccc2oc3c(c2c1)CCCC3)Nc1ccccn1,57.2% (active)
3,O=C1CCN(C(=S)NCCc2ccccc2)CC1,35.2% (inactive)
4,CCN(CC)CCCSc1nc2ccccc2s1,47.9% (inactive)
5,COc1ccccc1C(=O)N/C(=C/c1ccco1)C(=O)Nc1ccc(C(=O)O)cc1,-2.72% (inactive)
6,CCOc1cc(/C=N/O)ccc1OCc1ccccc1F,40.7% (active)
7,CCc1ccccc1OCC(=O)Nc1ccc2c(c1)OCCO2,54.9% (active)
8,Cc1ccc(C(C(=O)NCC2CCCO2)N(C(=O)c2snc(C(N)=O)c2N)c2ccc(C(C)C)cc2)o1 (centres undefined),3.97% (inactive)
9,CCC(=O)Nc1ccc(Nc2nc(Cl)nc(Nc3ccc(NC(=O)CC)cc3)n2)cc1,4.44% (inactive)
10,CN1C(=O)[C@H]2[C@@H](C3CC3)N3C(=O)CN(Cc4ccccc4)C(=O)[C@@]3(C)[C@H]2C1=O,1.87% (inactive)
11,CC(C)C(=O)Nc1ccc2oc(=O)ccc2c1,31% (inactive)
12,COc1ccc(NC(=O)CCCN2C(=O)C(c3ccccc3)Oc3cccnc32)cc1 (centres undefined),-5.94% (inactive)
13,COc1ccccc1NC(=O)/C=C/C(=O)O,-5.02% (inactive)
14,O=C(NC(=S)Nc1ccc(Cl)c(C(=O)O)c1)c1cncc(Br)c1,14.6% (inactive)
15,CCOC(=O)C(CC)/C(C)=N\NC(=O)c1cccc(C)c1 (centres undefined),66.3% (active)
16,CC(=O)N1c2ccc(S(=O)(=O)N3CCCC(C(=O)Nc4cccc(F)c4)C3)cc2CC1C (centres undefined),-2.88% (inactive)
17,O=C(COC(=O)c1ccc2c(c1)OCCO2)NCc1ccccc1,19.3% (inactive)
18,O=S(=O)(NCC1CN(S(=O)(=O)c2ccc3c(c2)OCCO3)C1)c1c(F)cccc1F,-12.4% (inactive)
19,COC(=O)CNC(=O)c1ccccc1F,-15.6% (inactive)
20,COc1ccc(CCNC(=O)CS(=O)(=O)Cc2nc(-c3ccc(C)cc3)oc2C)cc1OC,3.34% (inactive)
21,CCOC(=O)c1cccc(NC(=O)CN2C(=O)C3CC=CCC3C2=O)c1 (centres undefined),-2.13% (inactive)
22,O=C(Nc1cccc(CCc2ccccn2)c1)c1ccc(Cl)cc1,22.8% (inactive)
23,Cc1cccc(C(=O)Nc2nnc(S(=O)(=O)N3CCCCCC3)s2)c1,13.6% (inactive)
24,CC(C)C(c1nnnn1C1CCCCC1)N1CCN(C(=O)c2ccco2)CC1 (centres undefined),-10.3% (inactive)

row,SMILES,inhibition
1,CCOC(=O)C1C(c2ccc(O)cc2)NC(=O)NC1(O)C(F)(F)F (centres undefined),-6.9% (inactive)
2,Cn1cc(CCC(=O)NC2CC2)c2ccccc21,11.7% (inactive)
3,COC(=O)c1cnc(Nc2cc(C)ccc2OC)c2ccccc12,-8.41% (inactive)
4,CCN(c1ccccc1)S(=O)(=O)c1ccc(C(=O)Nc2nccs2)cc1,-6.9% (inactive)
5,CN(C(=O)CC1C(=O)NCCN1Cc1ccc2ccccc2c1)C1CCOCC1 (centres undefined),-0.828% (inactive)
6,CCc1ccc2nc3sc(C(=O)Nc4nnc(CC)s4)c(N)c3cc2c1,48.9% (active)
7,O=C(Cc1ccccc1)Nc1ccc(C(=O)Nc2ccccc2C(=O)O)cc1,-19.6% (inactive)
8,CCOc1ccc(N2C(=O)CC(N(CCc3ccc(OC)c(OC)c3)C(=S)Nc3ccccc3)C2=O)cc1 (centres undefined),9.09% (inactive)
9,CS(=O)(=O)n1nc(-c2ccccc2)nc1NCc1ccco1,7.12% (inactive)
10,Cc1ccc(SCC(=O)NNC(=O)c2ccc(S(C)(=O)=O)cc2)cc1,-6.84% (inactive)
11,N/C(=N\OC(=O)Cc1ccc([N+](=O)[O-])cc1)c1ccccn1,124% (active)
12,COc1cccc(C(=O)c2sc3nc(-c4ccccc4)cc(C(F)(F)F)c3c2N)c1,-1.9% (inactive)
13,CC1CN(C(=S)Nc2ccc(S(N)(=O)=O)cc2)CC(C)O1 (centres undefined),-8.32% (inactive)
14,O=C(Nc1ccc(F)cc1)C(=O)c1cn(CC(=O)N2CCOCC2)c2ccccc12,15.3% (inactive)
15,O=C(COC(=O)c1ccc(O)cc1)Nc1nccs1,28% (inactive)
16,O=C(Nc1ccc2sc3ccccc3c(=O)c2c1)c1ccccc1Cl,93.9% (active)
17,O=C(NCCCn1ccnc1)C1CCCN(S(=O)(=O)c2cc(Cl)ccc2Cl)C1 (centres undefined),-13% (inactive)
18,COC(=O)c1ccccc1NC(=O)Cc1ccccc1OC,0.83% (inactive)
19,CC1CN(C(=O)CCC(=O)NC2CCN(Cc3ccccc3)CC2)c2ccccc2O1 (centres undefined),10.3% (inactive)
20,CCOC(=O)C1=C(C)Nc2nc3ccccc3n2C1c1cccs1 (centres undefined),-8.56% (inactive)
21,CSc1ncccc1C(=O)OCC(=O)N1CCOCC1,-2.04% (inactive)
22,CC1CC(C)CN(c2ccc(S(=O)(=O)N3CCOCC3)cc2)C1 (centres undefined),13.9% (inactive)
